Over roughly 16,000 sequences, “rpm ratio (pull-down/input)” has its median near 0.94; the highest 2% begin near 1.7. This is one part of a sample in which the highest values are shown more often than they occur.
The sequences below were run against T1, MBP-FoxP1dN (Mus musculus, UniProt P58462 326-579) (assay: PD-seq (MBP pull-down with sequencing); 20 mM Tris-HCl pH 7.5, 100 mM NaCl, 1.5 mM MgCl2, 0.4 uM protein, 0.1 uM dsDNA library, 30 min, room temperature, amylose pull-down; high values mean tight binding). Conditions: protein: recombinant; tags: His6-MBP; chain copies: 2; dsDNA, one strand shown.
T1 sequence: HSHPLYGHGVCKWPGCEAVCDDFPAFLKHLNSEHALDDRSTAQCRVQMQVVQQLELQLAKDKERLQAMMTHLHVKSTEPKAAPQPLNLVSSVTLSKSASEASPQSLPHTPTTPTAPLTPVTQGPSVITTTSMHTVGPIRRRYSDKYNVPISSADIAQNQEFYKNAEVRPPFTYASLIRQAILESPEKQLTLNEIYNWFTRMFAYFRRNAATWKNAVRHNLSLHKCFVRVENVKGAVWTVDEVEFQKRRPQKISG
In short: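 Amylose resin was used to capture complexes formed during 30 min at room temperature in Tris pH 7.5 buffer with NaCl and MgCl2 between 0.4 µM His6-MBP-tagged mouse FoxP3 or FoxP1 fragment lacking the N-terminus, expressed in E. coli, and 0.1 µM Klenow-filled double-stranded degenerate DNA library. After three washes, the DNA was released with proteinase K, barcoded by PCR and sequenced on Illumina. Binding is pooled-replicate reads-per-million enrichment, pull-down over input.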

Row | Sequence | binding signal
1 | GATGATTGTTCTCCCAGCTGATGAATTTTGATTGTCGAGTAAACAAATTTTCCTAATCTTTCTGTTCAAGCGCCATCTAC | 1.67 RPM ratio (pull-down/input)
2 | GATGATTGTTCTCCCAGCTGATGAATTTTGAAAATCGAGTAAACAAATTTTCCTAATCTTTCTGTTCAAGCGCCATCTAC | 1.14 RPM ratio (pull-down/input)
3 | GATGATTGTTCTCCCAGCTGATGAATTTGTTTCCTCGAGTAAACAAATTTTCCTAATCTTTCTGTTCAAGCGCCATCTAC | 1.49 RPM ratio (pull-down/input)
4 | GATGATTGTTCTCCCAGCTGATGAATTGCTTTTTTCGAGTAAACAAATTTTCCTAATCTTTCTGTTCAAGCGCCATCTAC | 1.45 RPM ratio (pull-down/input)
5 | GATGATTGTTCTCCCAGCTGATGAATTAGCGACCTCGAGTAAACAAATTTTCCTAATCTTTCTGTTCAAGCGCCATCTAC | 0.762 RPM ratio (pull-down/input)
6 | GATGATTGTTCTCCCAGCTGATGAATTGCGGCAGTCGAGTAAACAAATTTTCCTAATCTTTCTGTTCAAGCGCCATCTAC | 0.919 RPM ratio (pull-down/input)
7 | GATGATTGTTCTCCCAGCTGATGAATTCGTATTGTCGAGTAAACAAATTTTCCTAATCTTTCTGTTCAAGCGCCATCTAC | 2.07 RPM ratio (pull-down/input)
8 | GATGATTGTTCTCCCAGCTGATGAATTCCGTACCTCGAGTAAACAAATTTTCCTAATCTTTCTGTTCAAGCGCCATCTAC | 0.829 RPM ratio (pull-down/input)
9 | GATGATTGTTCTCCCAGCTGATGAATTCTATTTGTCGAGTAAACAAATTTTCCTAATCTTTCTGTTCAAGCGCCATCTAC | 2.3 RPM ratio (pull-down/input)
10 | GATGATTGTTCTCCCAGCTGATGAATTCAACATTTCGAGTAAACAAATTTTCCTAATCTTTCTGTTCAAGCGCCATCTAC | 0.941 RPM ratio (pull-down/input)
11 | GATGATTGTTCTCCCAGCTGATGAATTTTATATGTCGAGTAAACAAATTTTCCTAATCTTTCTGTTCAAGCGCCATCTAC | 0.988 RPM ratio (pull-down/input)
12 | GATGATTGTTCTCCCAGCTGATGAATTATAATCTTCGAGTAAACAAATTTTCCTAATCTTTCTGTTCAAGCGCCATCTAC | 0.909 RPM ratio (pull-down/input)
13 | GATGATTGTTCTCCCAGCTGATGAATTATTAGTATCGAGTAAACAAATTTTCCTAATCTTTCTGTTCAAGCGCCATCTAC | 1.46 RPM ratio (pull-down/input)
14 | GATGATTGTTCTCCCAGCTGATGAATTCGTGTTGTCGAGTAAACAAATTTTCCTAATCTTTCTGTTCAAGCGCCATCTAC | 2.52 RPM ratio (pull-down/input)
15 | GATGATTGTTCTCCCAGCTGATGAATTCTATTACTCGAGTAAACAAATTTTCCTAATCTTTCTGTTCAAGCGCCATCTAC | 0.895 RPM ratio (pull-down/input)
16 | GATGATTGTTCTCCCAGCTGATGAATTATTGTTATCGAGTAAACAAATTTTCCTAATCTTTCTGTTCAAGCGCCATCTAC | 2.83 RPM ratio (pull-down/input)
17 | GATGATTGTTCTCCCAGCTGATGAATTTTATACGTCGAGTAAACAAATTTTCCTAATCTTTCTGTTCAAGCGCCATCTAC | 0.957 RPM ratio (pull-down/input)
18 | GATGATTGTTCTCCCAGCTGATGAATTCTGTTAGTCGAGTAAACAAATTTTCCTAATCTTTCTGTTCAAGCGCCATCTAC | 1.29 RPM ratio (pull-down/input)
19 | GATGATTGTTCTCCCAGCTGATGAATTCAGTCGTTCGAGTAAACAAATTTTCCTAATCTTTCTGTTCAAGCGCCATCTAC | 0.873 RPM ratio (pull-down/input)
20 | GATGATTGTTCTCCCAGCTGATGAATTTTTGTTGTCGAGTAAACAAATTTTCCTAATCTTTCTGTTCAAGCGCCATCTAC | 2.85 RPM ratio (pull-down/input)
21 | GATGATTGTTCTCCCAGCTGATGAATTCTCTTATTCGAGTAAACAAATTTTCCTAATCTTTCTGTTCAAGCGCCATCTAC | 0.995 RPM ratio (pull-down/input)

Row | Sequence | binding signal
22 | GATGATTGTTCTCCCAGCTGATGAATTACGTAAATCGAGTAAACAAATTTTCCTAATCTTTCTGTTCAAGCGCCATCTAC | 1.34 RPM ratio (pull-down/input)
23 | GATGATTGTTCTCCCAGCTGATGAATTGAAAAAATCGAGTAAACAAATTTTCCTAATCTTTCTGTTCAAGCGCCATCTAC | 1.03 RPM ratio (pull-down/input)
24 | GATGATTGTTCTCCCAGCTGATGAATTGTACCACTCGAGTAAACAAATTTTCCTAATCTTTCTGTTCAAGCGCCATCTAC | 0.996 RPM ratio (pull-down/input)
25 | GATGATTGTTCTCCCAGCTGATGAATTGCATTTTTCGAGTAAACAAATTTTCCTAATCTTTCTGTTCAAGCGCCATCTAC | 1.69 RPM ratio (pull-down/input)
26 | GATGATTGTTCTCCCAGCTGATGAATTGAGATGCTCGAGTAAACAAATTTTCCTAATCTTTCTGTTCAAGCGCCATCTAC | 1.07 RPM ratio (pull-down/input)
27 | GATGATTGTTCTCCCAGCTGATGAATTCCTCTGATCGAGTAAACAAATTTTCCTAATCTTTCTGTTCAAGCGCCATCTAC | 0.844 RPM ratio (pull-down/input)
28 | GATGATTGTTCTCCCAGCTGATGAATTTTTAATCTCGAGTAAACAAATTTTCCTAATCTTTCTGTTCAAGCGCCATCTAC | 0.864 RPM ratio (pull-down/input)
29 | GATGATTGTTCTCCCAGCTGATGAATTGATGATATCGAGTAAACAAATTTTCCTAATCTTTCTGTTCAAGCGCCATCTAC | 1.21 RPM ratio (pull-down/input)
30 | GATGATTGTTCTCCCAGCTGATGAATTCCCTGATTCGAGTAAACAAATTTTCCTAATCTTTCTGTTCAAGCGCCATCTAC | 0.807 RPM ratio (pull-down/input)
31 | GATGATTGTTCTCCCAGCTGATGAATTCGGTACATCGAGTAAACAAATTTTCCTAATCTTTCTGTTCAAGCGCCATCTAC | 0.991 RPM ratio (pull-down/input)
32 | GATGATTGTTCTCCCAGCTGATGAATTGCTGATGTCGAGTAAACAAATTTTCCTAATCTTTCTGTTCAAGCGCCATCTAC | 1.22 RPM ratio (pull-down/input)
33 | GATGATTGTTCTCCCAGCTGATGAATTGCAATGTTCGAGTAAACAAATTTTCCTAATCTTTCTGTTCAAGCGCCATCTAC | 1.42 RPM ratio (pull-down/input)
34 | GATGATTGTTCTCCCAGCTGATGAATTATTTGTTTCGAGTAAACAAATTTTCCTAATCTTTCTGTTCAAGCGCCATCTAC | 2.21 RPM ratio (pull-down/input)
35 | GATGATTGTTCTCCCAGCTGATGAATTAATAATCTCGAGTAAACAAATTTTCCTAATCTTTCTGTTCAAGCGCCATCTAC | 1.06 RPM ratio (pull-down/input)
36 | GATGATTGTTCTCCCAGCTGATGAATTGTTTGCTTCGAGTAAACAAATTTTCCTAATCTTTCTGTTCAAGCGCCATCTAC | 2.2 RPM ratio (pull-down/input)
37 | GATGATTGTTCTCCCAGCTGATGAATTCGAGTTTTCGAGTAAACAAATTTTCCTAATCTTTCTGTTCAAGCGCCATCTAC | 1.08 RPM ratio (pull-down/input)
38 | GATGATTGTTCTCCCAGCTGATGAATTGTCCTCCTCGAGTAAACAAATTTTCCTAATCTTTCTGTTCAAGCGCCATCTAC | 1.03 RPM ratio (pull-down/input)
39 | GATGATTGTTCTCCCAGCTGATGAATTATTCTTTTCGAGTAAACAAATTTTCCTAATCTTTCTGTTCAAGCGCCATCTAC | 1.17 RPM ratio (pull-down/input)
40 | GATGATTGTTCTCCCAGCTGATGAATTTCTTTTGTCGAGTAAACAAATTTTCCTAATCTTTCTGTTCAAGCGCCATCTAC | 0.952 RPM ratio (pull-down/input)
41 | GATGATTGTTCTCCCAGCTGATGAATTGTGTTAATCGAGTAAACAAATTTTCCTAATCTTTCTGTTCAAGCGCCATCTAC | 1.27 RPM ratio (pull-down/input)
42 | GATGATTGTTCTCCCAGCTGATGAATTCGCTTGCTCGAGTAAACAAATTTTCCTAATCTTTCTGTTCAAGCGCCATCTAC | 0.817 RPM ratio (pull-down/input)

Source: PMC12820563, “FoxP3 forms a head-to-head dimer in vivo and stabilizes its multimerization on adjacent microsatellites”
